Reference: PubChem BioAssay AID2284144 (EPA ToxCast)
Activity calls are given as the source filed them. The calls were made as follows: active = hit-call score of the fitted dose curve at least 0.9, where 1 is the maximum; inactive = score below 0.9.

Target: human Adrenoceptor alpha2C Antagonism, ADRA2C (gene 152) (UniProt P18825)
Assay: ERF_TW_GPCR_hADRA2C: Eurofins (ERF) G Protein-Coupled Receptor (GPCR) Radioligand Binding LeadHunter Assay for human Adrenoceptor alpha2C Antagonism
Method: ERF_TW_GPCR_hADRA2C is a biochemical, single-readout assay that uses extracted gene-proteins in a cell-free assay. Measurements were taken 1 hour after chemical dosing in a 96-well plate. See alpha2C Human Adrenoceptor GPCR Binding (Antagonist Radioligand) Assay, Panlabs.ERF_TW_GPCR_hADRA2C is an assay component calculated from the ERF_TW_GPCR_hADRA2C assay. It is designed to measure radioligand binding using a type of binding reporter as detected by scintillation counting with radiometry technology.Data from the assay component ERF_TW_GPCR_hADRA2C was analyzed at the assay endpoint, ERF_TW_GPCR_hADRA2C, in the positive analysis fitting direction relative to DMSO as the negative control and baseline of activity. Using a type of binding reporter, loss-of-signal activity can be used to understand changes in radioligand binding as they relate to gene ADRA2C. To generalize the intended target to other relatable targets, this assay endpoint is annotated to the gpcr intended target family, where the subfamily is adrenoceptor.
Human recombinant adrenergic alpha2C receptor expressed in CHO-K1 cells are used in modified Tris-HCl buffer pH 7.4. A 2 ug aliquot of membrane is incubated with 0.5 nM [3H]Rauwolscine for 60 minutes at 25C. […] Membranes are filtered and washed, the filters are then counted to determine [3H]Rauwolscine specifically bound. […]

Sequence of human Adrenoceptor alpha2C Antagonism, ADRA2C (gene 152) (P18825 whole entry, looked up): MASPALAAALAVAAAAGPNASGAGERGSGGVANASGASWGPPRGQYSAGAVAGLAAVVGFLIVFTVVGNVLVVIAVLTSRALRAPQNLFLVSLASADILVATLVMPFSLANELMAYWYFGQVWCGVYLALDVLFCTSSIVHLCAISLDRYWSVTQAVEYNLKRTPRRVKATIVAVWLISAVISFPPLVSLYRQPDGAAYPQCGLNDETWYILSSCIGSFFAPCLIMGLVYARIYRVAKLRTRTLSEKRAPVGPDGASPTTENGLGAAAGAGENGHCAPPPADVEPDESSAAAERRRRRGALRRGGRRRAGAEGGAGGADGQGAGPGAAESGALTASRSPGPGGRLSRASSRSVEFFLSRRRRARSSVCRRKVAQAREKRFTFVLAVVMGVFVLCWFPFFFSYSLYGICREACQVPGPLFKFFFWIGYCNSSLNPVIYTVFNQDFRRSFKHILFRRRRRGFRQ

| Structure (SMILES) | AC50 |
| --- | --- |
| O=C(/C=C/c1ccc(O)cc1)CC(=O)/C=C/c1ccc(O)cc1 | 602 nM (active) |
